Measured values from PubChem BioAssay AID1117319 (Southern Research Institute, 2015).
Values joined by “and” are separate entries in the source; they are usually repeats but may differ in a detail not shown here. Equal values may be shown once. Screen size: about 260,000 compounds; about 1,500 (0.58%) were called active. About 5% were inconclusive and are not listed.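 The calls were made as follows: active = inhibition above a set limit at one or more doses, reproduced on every date tested; inconclusive = results disagree between test dates, or hit never tested in dose response; inactive = the rest.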 A selection follows. Results with a measured potency or affinity are listed apart.

Biological target: Virion infectivity factor (Human immunodeficiency virus type 1 group M subtype B (isolate BH10)) + Virion infectivity factor (Human immunodeficiency virus type 1 group M subtype B (isolate BRU/LAI)) + Virion infectivity factor (Human immunodeficiency virus type 1 group M subtype B (isolate PCV12)) + Virion infectivity factor (Human immunodeficiency virus type 1 group M subtype B (isolate HXB2)) + DNA dC->dU-editing enzyme APOBEC-3G (Homo sapiens) (UniProt P69720+P69721+P69722+P69723+Q9HC16)
Assay: inhibitors of Vif binding to APOBEC3G peptide, primary screen, biochemical, TR-FRET, GST-Vif 1-94, biotin-A3G peptide, dose response retest (AID 1117319);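 also: Vif residues 1-94 fused to GST binding biotinylated APOBEC3G peptide 110-148; 0% = full assay without inhibitor and 100% = GST in place of GST-Vif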
Conditions: active compounds read high

inhibition, inactive:
Cc1nnc(SCC(=O)Nc2ccccc2)n1CCc1ccccc1 -1.11%
CC1(C)CC(NC(=O)C(c2ccccc2)c2ccccc2)CC(C)(C)N1 -4.99%
CC1(C)CC(NS(=O)(=O)c2ccccc2)CC(C)(C)N1 13.5%
CC(C)(C)c1cc(NC(=O)CCSc2nnc3ccccn23)cc(C(C)(C)C)c1 -5.51%
O=C1CCC/C1=C/Nc1ccc(Cl)cc1 -0.33%
O=C1/C(=C\c2ccc3c(c2)OCO3)CCC/C1=C/c1ccc2c(c1)OCO2 1.07%
O=C1CCCC/C1=C/Nc1ccc(C(=O)O)cc1 28.3%
O=C1/C(=C/Nc2ccc3c(c2)OCO3)CCc2ccccc21 27.2%
CC(C)(C)NC(=O)Cn1c(=O)c(=O)n(Cc2ccccc2)c2ccc(Cl)cc21 -13.9%
NS(=O)(=O)c1ccc(NC(=S)N2CCN(c3ccc(Cl)c(Cl)c3)CC2)cc1 -1.39%
Cc1ccc(-n2ncc3c(NCc4cccnc4)ncnc32)cc1C -0.06%
CC(=O)Nc1ccc2c(COC(=O)CC3Sc4ccccc4NC3=O)cc(=O)oc2c1 (stereo not drawn) -2.31%
COCCN(C(=O)COC(=O)CCn1c(C)csc1=O)c1c(N)n(Cc2ccccc2)c(=O)[nH]c1=O 3.17%
COC(=O)[C@@H](N)Cc1ccc(O)cc1 1.26%
COC(=O)C(N)Cc1ccc(O)c(O)c1 (stereo not drawn) 21.5%
CC(NC(=O)Cn1cnnn1)C12CC3CC(CC(C3)C1)C2 (stereo not drawn) -1.37%
O=C(CCN1CCN(c2ccccc2)CC1)N/N=C/c1ccccc1O -5.36%
O=C(Cc1csc(N2CCOCC2)n1)N/N=C/c1ccccc1C(=O)O 6.57%
COc1ccc(/C=N/NC(=O)CCN2CCN(c3ccccc3)CC2)c(OC)c1OC 8.69%
O=C(Cc1csc(N2CCOCC2)n1)N/N=C/c1ccc(Cl)cc1Cl -5.97%
Cc1cccc(NC(=S)NCc2ccc(F)cc2)c1 -7.76%
Cc1nn(C)c(Cl)c1C(=O)NCC(=O)O -8.59%
CCN1CCCC1Cn1cnc2c([nH]c3cccc(Cl)c32)c1=O (stereo not drawn) 32.2%
Cc1ccc(S(=O)(=O)n2nc(OC(=O)c3ccco3)cc2N)cc1 7.76%
COc1ccc(OC)c(NC(=O)COC(=O)c2ccc(S(=O)(=O)N3CCCCC3)cc2)c1 -4.24%
COc1ccc(OCCCC(=O)OC(C)C(=O)Nc2ccc(S(N)(=O)=O)cc2)cc1 (stereo not drawn) 1.05%
CC1CCC(NC(=O)c2cc(Cl)nc3ccccc23)CC1 (stereo not drawn) -9.79%
Cc1noc(/C=C/c2ccco2)c1S(=O)(=O)N1CCC(C(=O)N2CCc3ccccc32)CC1 10.8%
Cc1noc(/C=C/c2ccco2)c1S(=O)(=O)N1CCC(C(=O)N2CCc3ccccc3C2)CC1 26.3%
CCOC(=O)c1c(C)[nH]c(C(=O)CSc2nnnn2-c2ccc(C)cc2)c1C -6.65%
CCOc1cc(C)c(Cl)cc1S(=O)(=O)N(CC)CC -2.91%
CC1CCCN(S(=O)(=O)c2ccc(S(=O)(=O)NC(C)c3cccs3)cc2)C1 (stereo not drawn) -0.23%
CCOc1ccc(NC(=O)CC(=O)Nc2ccc(OCC)cc2)cc1 3.52%
COc1ccc(C(=O)NC2c3ccccc3-c3ccccc32)cc1 6.08%
C=CCSc1nnc(Cc2c(C)[nH]c3ccccc23)o1 12.5%
Cc1[nH]c2ccccc2c1Cc1nnc(SCC(N)=O)o1 9.95%
Cc1ccc(CNC(=O)COC(=O)Cn2nc(C)c([N+](=O)[O-])c2C)cc1 2.03%
NC(=S)N=Nc1c(O)[nH]c2ccc(F)cc12 14.4%
Cc1ccc2[nH]c(O)c(N=NC(N)=S)c2c1 16.9%
CNC(=S)NNc1nncc2ccccc12 -3.6%
CC(C)n1cnc2c(=S)nc[nH]c21 14.2%
O=C(CSc1nnnn1-c1cccc2ccccc12)N1CCOCC1 10.1%
CC(=C\c1ccccc1)/C=C1/SC(=S)N(C(C(=O)O)C(C)C)C1=O (stereo not drawn) -2.28%
CC(/C=C1\SC(=S)N(C(C(=O)O)C(C)C)C1=O)=C\c1ccccc1 (stereo not drawn) 9.15%
CC(C)C(C(=O)O)N1C(=O)/C(=C/c2cccn2C)SC1=S (stereo not drawn) 5.17%
CCC(C(=O)O)N1C(=O)/C(=C/c2cccn2C)SC1=S (stereo not drawn) 21.2%
CN(CCC#N)C(=O)COC(=O)c1ccccc1OCc1ccccc1Cl 23.6%
CCCCCCOc1ccc(N2C(=O)CC(N(CCc3ccc(S(N)(=O)=O)cc3)C(C)=O)C2=O)cc1 (stereo not drawn) -1.36%
CN1/C(=C/C(=S)NC(=O)C2CCC2)C(C)(C)c2ccccc21 3.95%
CCn1c(SCC(=O)NCc2cccs2)nnc1-c1cccs1 2.35%
CCc1ccc(NC(=O)CCS(=O)(=O)c2ccc(Br)cc2)cc1 11.1%
Cc1cccc(C)c1NC(=O)CCS(=O)(=O)c1ccc(Br)cc1 -1.3%
Cc1cccc(NC(=O)CCS(=O)(=O)c2ccc(Br)cc2)c1 3.92%
CCN(CC)c1ccc(NC(=O)CCS(=O)(=O)c2cccc3nsnc23)c(C)c1 12.7%
CCOc1ccccc1NC(=O)CCN1CCN(S(=O)(=O)c2ccc(Br)cc2)CC1 -2.68% and -11.1%
CCOc1ccc(NC(=O)CCS(=O)(=O)c2ccc(C)cc2)cc1 -2.94%
O=C(CCS(=O)(=O)c1ccc(Br)cc1)Nc1ccccc1Cl 24.5%
Cc1ccc(S(=O)(=O)CCC(=O)Nc2ccc(Br)cc2)cc1 21.8%
O=C(CN(Cc1ccc(F)cc1)C(=O)CNS(=O)(=O)c1ccccc1)NCc1ccco1 -1.61%
CC(=O)N1CCN(S(=O)(=O)c2ccc(Cl)cc2F)CC1 -2.38%
CC(C)c1nc(SCC(=O)N2CC(=O)Nc3ccccc32)c2ccccc2n1 -15.6%
C#CCOCCOCCOCCNc1nc(N2CCN(C(=O)[C@H](CO)n3cc([C@@H](N)C(C)C)nn3)CC2)nc(N2CCN(C(=O)[C@H](CCC(=O)O)n3cc([C@@H](N)CCCCN)nn3)CC2)n1 19.7%
Cc1ccccc1-n1nc2c(c1NC(=O)c1cc3ccccc3o1)CS(=O)(=O)C2 0.92%
COc1ccc(F)cc1CN1CCN(C(=O)CCC(=O)Nc2nnc(C(C)C)s2)CC1 1.87%
O=C(Nc1cccc(C(F)(F)F)c1)Oc1ccccc1N1CCOCC1 4.5%
COc1ccc(Cl)cc1NC(=O)CCS(=O)(=O)c1ccc(C)cc1 0.29%
COC(=O)c1ccccc1NC(=O)CCS(=O)(=O)c1ccc(Br)s1 -6.38%
Cc1ccccc1NC(=O)CCS(=O)(=O)c1ccc(Br)cc1 19.3%
COc1ccc([N+](=O)[O-])cc1NC(=O)CCS(=O)(=O)c1ccc(Br)cc1 23.2%
CCNC(=O)CSc1nnc(-c2cc(-c3ccc(Cl)cc3)nc3ccccc23)o1 -0.32%
O=C(OCc1cn([C@H]2CN(CC3CCCCC3)[C@@H](c3ccc(Cl)cc3)C[C@@H]2O)nn1)c1ccccc1 -2.33%
CC1CCCCC1NC(=O)CSc1nnc(COc2ccc(Cl)cc2)o1 (stereo not drawn) 3.41%
Cc1nc(-c2ccc(S(=O)(=O)Nc3ccc(Br)cc3Cl)s2)cs1 -10.4%
O=C(NCCCCNC(=O)C(F)(F)F)C(F)(F)F 0.85%
O=C(NCCCCCCCCCNC(=O)C(F)(F)F)C(F)(F)F 3.63%
O=C(COC(=O)CNC(=O)c1ccc(Br)o1)Nc1ccccc1OC(F)F 6.47%
CCOC(=O)COc1nc(-c2ccccc2)cc(-c2ccco2)c1C#N 4.55%
CCOC(=O)COc1nc(-c2ccc(C)cc2)cc(-c2ccco2)c1C#N -6.28%
Cc1cccc(CC(Cc2nc3ccccc3[nH]2)c2nc3ccccc3[nH]2)c1 (stereo not drawn) 10.6%
Cc1ccc2c(Cl)cc(Cl)c(OCC(=O)Nc3cccc(S(N)(=O)=O)c3)c2n1 -2.21%
O=C(N/N=C/C(Br)=C\c1ccccc1)c1ccco1 8.5%
Cc1ccc(-c2cc(C(=O)N/N=C/C(Br)=C/c3ccccc3)n[nH]2)o1 27.2%
CCOc1ccc(S(=O)(=O)Nc2cccc(C(=O)N3CCN(c4ccccc4O)CC3)c2)cc1 4.44%
COC(=O)/C(=N/Nc1ccccc1OC)N1CCCc2ccccc21 14.5%
COC(=O)/C(=N/Nc1cccc(C)c1)N1CCCc2ccccc21 24.9%
O=C(NCCc1ccccc1)C1CCN(S(=O)(=O)c2cccc3nsnc23)CC1 -0.39%
N#C/C(=C/c1ccc(N2CCCCCC2)o1)c1ccc(Cl)cc1 17.8%
N#C/C(=C/c1ccc(N2CCCCCC2)o1)c1ccc(F)cc1 5.86%
Cc1ccc(/C=C/C(=O)NCCCn2ccnc2)cc1 -9.33%
O=[N+]([O-])c1c(Nc2ccccn2)cc(Cl)c2nonc12 10.6%
O=[N+]([O-])c1c(Nc2ccccc2O)ccc2nonc12 1.82%
CC(=O)Nc1ccc(Nc2cc(N(C)C)c3nonc3c2[N+](=O)[O-])cc1 0.25%
CN(C)c1cc(Nc2cccc(O)c2)c([N+](=O)[O-])c2nonc12 -10.7%
